The target in experiment [1] is Myc proto-oncogene protein (Homo sapiens) (UniProt P01106). Briefly: ATG_Myc_CIS: Attagene CIS-FACTORIAL HepG2 Assay for human Myelocytomatosis (Myc) Proto-Oncogene Transcription Factor (AID 2282990). To be noted: HepG2, Attagene cis-reporter transcription factor activity; actives raise or lower the signal. A digest of the protocol:
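DMSO-normalised, bidirectionally fitted reporter mRNA signal. HepG2 cells transfected with cis reporter constructs, treated 24 h; transcripts detected by RT-PCR, 6-FAM primer extension and CE.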

Experiment [2] can be described thus: ATG_NF_kB_CIS: Attagene CIS-FACTORIAL HepG2 Assay for human Nuclear Factor Kappa B (NF-kB) (AID 2282991). The following applies: HepG2 Attagene cis-factorial NF-kB reporter mRNA; actives raise or lower the signal. A digest of the protocol:
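HepG2 cells transiently transfected with multiplexed cis-element reporter units measuring endogenous transcription factor activity; reporter mRNA read 24 h after dosing by RT-PCR, fluorescent labelling, HpaI digestion and capillary electrophoresis. Bidirectional fit against DMSO baseline.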

A short description of experiment [3]: ATG_NRF2_ARE_CIS: Attagene CIS-FACTORIAL HepG2 Assay for human Nuclear Factor Erythroid 2 Related Factor 2 (NFR2) response to Antioxidant Response Elements (ARE) (AID 2282992). The following applies: HepG2 Attagene ARE/NRF2 reporter, transcription factor activity; actives raise or lower the signal. In a few lines:
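Using transiently transfected HepG2 cells exposed for 24 h, reporter mRNA levels were determined by RT-PCR with fluorescent primer extension and capillary electrophoresis, analysed for gain or loss of signal against DMSO.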

A short description of experiment [4]: ATG_Oct_MLP_CIS: Attagene CIS-FACTORIAL HepG2 Assay for human Octamer-Binding Transcription Factor (Oct) (AID 2282993). To be noted: HepG2 Attagene cis-factorial Oct reporter, mRNA; actives raise or lower the signal. A digest of the protocol:
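Transient MRTU transfection of HepG2 → 24 h compound treatment → RNA isolation, reverse transcription, PCR → 6-FAM primer extension, HpaI digest → capillary electrophoresis. Activity fitted both directions against DMSO.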

For experiment [5], the target named is Cellular tumor antigen p53 (Homo sapiens) (UniProt P04637). The experiment can be described thus: ATG_p53_CIS: Attagene CIS-FACTORIAL HepG2 Assay for human p53 Transcription Factor (AID 2282994). The following applies: HepG2 p53 cis-element reporter, Attagene mRNA; actives raise or lower the signal. A digest of the protocol:
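In HepG2 cells, reporter transcription units under cis-regulatory promoters were transiently introduced. Following 24 h treatment, RNA was processed to labelled, digested cDNA fragments read by capillary electrophoresis; fitting was bidirectional versus DMSO.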

A short description of experiment [6]: BSK_3C_TissueFactor: BioMAP Diversity Plus: 3C Assay for Tissue Factor Biomarker Activity (AID 2282997). The following applies: BioMAP 3C HUVEC, tissue factor biomarker readout; actives raise or lower the signal. In a few lines: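 Readout: Tissue Factor ELISA. Cells: human primary umbilical vein endothelium. Time: 24 h after dosing. Analysis: bidirectional fit, DMSO baseline.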

A short description of experiment [7]: BSK_3C_VCAM1: BioMAP Diversity Plus: 3C Assay for Vascular cell adhesion molecule 1 (VCAM1) Biomarker Activity (AID 2282999). The following applies: BioMAP 3C HUVEC, VCAM1 ELISA, cytokine-stimulated; actives raise or lower the signal. In a few lines: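 Vascular primary endothelium (human umbilical vein) was exposed to chemicals and assayed 24 h later. VCAM-1 levels came from ELISA, with DMSO serving as baseline for bidirectional fitting.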
A general note: An ELISA detects its analyte on a solid surface through an enzyme-linked reagent.

Experiment [8] is described as follows: BSK_4H_Eotaxin3: BioMAP Diversity Plus: 4H Assay for Eotaxin 3 Biomarker Activity (AID 2283000).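 Also: CCL26 protein level quantified by ELISA in parallel with SRB cytotoxicity check.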 The following applies: primary human endothelial cells (HUVEC); actives raise or lower the signal. A digest of the protocol:
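HUVEC, 24 h post-dose, ELISA for Eotaxin-3/CCL26. Gain or loss of signal fitted bidirectionally vs DMSO baseline.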

Experiment [9] addresses human Peroxisome Proliferator-activated Receptor alpha (PPARa), PPARA (gene 5465) (UniProt Q07869). Briefly: ATG_PPARa_TRANS: Attagene TRANS-FACTORIAL HepG2 Assay for human Peroxisome Proliferator-activated Receptor alpha (PPARa) (AID 2283001; active = hit-call score of the fitted dose curve at least 0.9, where 1 is the maximum). A digest of the protocol: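 Cells (HepG2) are transfected with multiple reporter transcription units, exposed to chemical for 24 h, then total RNA is reverse-transcribed and amplified. Labelled products are quantified by capillary electrophoresis; induction is referenced to DMSO.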

Read-out in experiment [10]: Intercellular Adhesion Molecule 1 (ICAM1), ICAM1 (gene 3383)
The experiment can be described thus: BSK_3C_ICAM1: BioMAP Diversity Plus: 3C Assay for Intercellular Adhesion Molecule 1 (ICAM1) Biomarker Activity (AID 2283003). To be noted: primary human endothelial cells (HUVEC); actives raise or lower the signal. In a few lines:
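ELISA readout of ICAM1 in human umbilical vein endothelial cells in the 3C system, taken 24 h post-dose. Gain or loss of signal versus DMSO was fitted in both directions, with SRB total-protein staining run in parallel.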

In experiment [11] the target is Retinoic acid receptor alpha (Homo sapiens) (UniProt P10276). Briefly: ATG_RARa_TRANS: Attagene TRANS-FACTORIAL HepG2 Assay for human Retinoic Acid Receptor alpha (RARa) (AID 2283005; active = hit-call score of the fitted dose curve at least 0.9, where 1 is the maximum). A digest of the protocol: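 HepG2 cells transiently transfected with multiple reporter units expressing chimeric RARα-GAL4 fusion, with GAL4-UAS-driven reporters. After 24 h compound exposure, reporter mRNA induction quantified by RT-PCR and capillary electrophoresis with fluorescent labeling; gain-of-signal fitted relative to DMSO control.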

The nature of experiment [12]: BSK_3C_Proliferation: Cell Proliferation Assessment in the BioMAP Diversity Plus: 3C Assay (AID 2283006). To be noted: primary human endothelial cells (HUVEC). A digest of the protocol:
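Proliferation as total protein: sulforhodamine B (0.1%) stain of TCA-fixed subconfluent human umbilical vein endothelial cells, absorbance 560 nm, 48 h after dosing. Activity fitted in both directions against DMSO baseline.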

Experiment [13] deals with Peroxisome proliferator-activated receptor gamma (Homo sapiens) (UniProt P37231). Briefly: ATG_PPARg_TRANS: Attagene TRANS-FACTORIAL HepG2 Assay for human Peroxisome Proliferator-activated Receptor-gamma (PPARg) (AID 2283007; active = hit-call score of the fitted dose curve at least 0.9, where 1 is the maximum). In a few lines: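 HepG2 cells transiently transfected with multiplexed GAL4-UAS reporter units and exogenous chimeric NR-Gal4 proteins; reporter mRNA quantified after 24 h compound exposure by RT-PCR, fluorescent labelling, HpaI digestion and capillary electrophoresis; gain-of-signal fitted versus DMSO baseline.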

Experiment [14] deals with human RAR-related Orphan Receptor gamma (RORg), RORC (gene 6097) (UniProt P51449). The experiment can be described thus: ATG_RORg_TRANS: Attagene TRANS-FACTORIAL HepG2 Assay for human RAR-related Orphan Receptor gamma (RORg) (AID 2283011; active = hit-call score of the fitted dose curve at least 0.9, where 1 is the maximum). In a few lines:
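Readout: reporter transcript induction (RT-PCR, fluorescent primer extension, capillary electrophoresis) after 24 h compound exposure of transiently transfected HepG2 cells carrying a RORg-Gal4 chimera and GAL4-UAS reporters; DMSO served as baseline, with increasing signal fitted.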

Experiment [15] has as its target Retinoic acid receptor RXR-alpha (Homo sapiens) (UniProt P19793). The experiment can be described thus: ATG_RXRa_TRANS: Attagene TRANS-FACTORIAL HepG2 Assay for human Retinoid X Receptor alpha (RXRa) (AID 2283012; active = hit-call score of the fitted dose curve at least 0.9, where 1 is the maximum). In a few lines:
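TRANS format reporting activity of exogenous RXRa-Gal4 chimera in transiently transfected HepG2, 24 h exposure. Reporter transcripts quantified by RT-PCR with capillary electrophoresis, with gain of signal scored relative to DMSO.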

Experiment [16] has as its target human Peroxisome Proliferator-activated Receptor delta (PPARd), PPARD (gene 5467) (UniProt Q03181). Briefly: ATG_PPARd_TRANS: Attagene TRANS-FACTORIAL HepG2 Assay for human Peroxisome Proliferator-activated Receptor delta (PPARd) (AID 2283002; active = hit-call score of the fitted dose curve at least 0.9, where 1 is the maximum). A digest of the protocol: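 Measured quantity: GAL4-UAS reporter transcript induction in HepG2 after 24 h chemical dosing, with NR-Gal4 chimeras supplied by transient transfection. Detection by RT-PCR and capillary electrophoresis; upward fit against DMSO.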

Experiment [17] addresses human RAR-related Orphan Receptor beta (RORb), RORB (gene 6096) (UniProt Q92753). Briefly: ATG_RORb_TRANS: Attagene TRANS-FACTORIAL HepG2 Assay for human RAR-related Orphan Receptor beta (RORb) (AID 2283010; active = hit-call score of the fitted dose curve at least 0.9, where 1 is the maximum). A digest of the protocol: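 Read-out is reporter mRNA induction, quantified by RT-PCR with fluorescent capillary electrophoresis, 24 h post-dose in transiently transfected HepG2 expressing exogenous NR-Gal4 chimera. Activity fitted upward versus DMSO.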

A short description of experiment [18]: BSK_3C_uPAR: BioMAP Diversity Plus: 3C Assay for Urokinase-type plasminogen activator receptor (uPAR) Biomarker Activity (AID 2282998). To be noted: BioMAP 3C HUVEC, uPAR biomarker ELISA; actives raise or lower the signal. In a few lines:
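ELISA readout of uPAR on human vascular endothelium (umbilical vein primary cells), taken 24 h after chemical dosing. Increases and decreases are both fitted relative to DMSO vehicle.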

Experiment [19] concerns the target Nuclear receptor subfamily 1 group I member 2 (Homo sapiens) (UniProt O75469). The experiment can be described thus: ATG_PXR_TRANS: Attagene TRANS-FACTORIAL HepG2 Assay for human Pregnane X Receptor (PXR) (AID 2283008; active = hit-call score of the fitted dose curve at least 0.9, where 1 is the maximum). In a few lines:
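Multiplexed TRANS reporter panel in HepG2; this component tracks PXR-Gal4-driven reporter mRNA after 24 h dosing, measured by RT-PCR with capillary electrophoresis fluorescence, fitted against DMSO.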

Where “and” joins values, the source holds several entries; their conditions need not be identical. Equal entries are not always repeated. Inconclusive results are not listed. Where a structure was tested more than once in an assay, its records may differ in their call. Calls of active or inactive are those of the source. The calls were made as follows, unless noted: active = hit-call score of the fitted dose curve at least 0.9, where 1 is the maximum; inactive = score below 0.9.

Consider four molecules from PubChem BioAssay (EPA / NIEHS).

Peroxisome proliferator-activated receptor gamma (Homo sapiens), sequence (P37231 whole entry, looked up, the tested form may be a part): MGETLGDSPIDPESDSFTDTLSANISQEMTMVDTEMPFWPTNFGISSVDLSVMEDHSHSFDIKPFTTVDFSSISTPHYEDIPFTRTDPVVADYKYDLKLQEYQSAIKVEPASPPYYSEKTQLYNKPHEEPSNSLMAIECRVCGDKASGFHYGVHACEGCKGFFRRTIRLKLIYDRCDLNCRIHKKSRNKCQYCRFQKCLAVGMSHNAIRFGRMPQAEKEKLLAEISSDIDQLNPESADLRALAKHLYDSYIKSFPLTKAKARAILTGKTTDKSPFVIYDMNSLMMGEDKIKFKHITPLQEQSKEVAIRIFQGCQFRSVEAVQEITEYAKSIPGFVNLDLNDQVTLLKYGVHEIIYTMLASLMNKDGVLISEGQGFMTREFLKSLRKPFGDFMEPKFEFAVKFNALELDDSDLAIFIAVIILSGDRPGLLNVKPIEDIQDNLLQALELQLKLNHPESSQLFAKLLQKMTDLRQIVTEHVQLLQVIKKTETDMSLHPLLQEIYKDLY
Myc proto-oncogene protein (Homo sapiens), sequence (P01106 whole entry, looked up): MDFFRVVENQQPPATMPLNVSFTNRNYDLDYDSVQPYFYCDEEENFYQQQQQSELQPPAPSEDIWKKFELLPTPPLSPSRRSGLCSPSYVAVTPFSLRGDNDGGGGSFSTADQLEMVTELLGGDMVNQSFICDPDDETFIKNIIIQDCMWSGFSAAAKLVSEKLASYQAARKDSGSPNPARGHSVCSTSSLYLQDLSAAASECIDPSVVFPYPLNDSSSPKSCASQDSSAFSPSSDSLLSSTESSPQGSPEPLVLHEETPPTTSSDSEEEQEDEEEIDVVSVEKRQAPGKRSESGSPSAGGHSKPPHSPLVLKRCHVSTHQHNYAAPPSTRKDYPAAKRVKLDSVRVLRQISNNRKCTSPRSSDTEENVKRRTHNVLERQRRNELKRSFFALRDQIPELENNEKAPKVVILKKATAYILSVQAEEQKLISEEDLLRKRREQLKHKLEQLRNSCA
Retinoic acid receptor RXR-alpha (Homo sapiens), sequence (P19793 whole entry, looked up, the tested form may be a part): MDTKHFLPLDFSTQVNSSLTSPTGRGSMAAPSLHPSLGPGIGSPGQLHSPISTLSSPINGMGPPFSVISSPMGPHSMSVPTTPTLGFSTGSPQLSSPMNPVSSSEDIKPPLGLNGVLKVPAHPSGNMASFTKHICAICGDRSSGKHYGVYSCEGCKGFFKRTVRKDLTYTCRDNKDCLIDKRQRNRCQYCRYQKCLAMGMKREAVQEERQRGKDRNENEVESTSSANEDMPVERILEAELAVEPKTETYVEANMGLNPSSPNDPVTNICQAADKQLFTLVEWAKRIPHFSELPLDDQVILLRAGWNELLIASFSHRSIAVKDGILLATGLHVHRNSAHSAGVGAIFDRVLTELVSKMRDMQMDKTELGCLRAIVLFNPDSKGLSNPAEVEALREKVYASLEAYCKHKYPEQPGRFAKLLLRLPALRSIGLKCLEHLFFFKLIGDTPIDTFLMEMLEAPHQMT
human Peroxisome Proliferator-activated Receptor delta (PPARd), PPARD (gene 5467), sequence (Q03181 whole entry, looked up, the tested form may be a part): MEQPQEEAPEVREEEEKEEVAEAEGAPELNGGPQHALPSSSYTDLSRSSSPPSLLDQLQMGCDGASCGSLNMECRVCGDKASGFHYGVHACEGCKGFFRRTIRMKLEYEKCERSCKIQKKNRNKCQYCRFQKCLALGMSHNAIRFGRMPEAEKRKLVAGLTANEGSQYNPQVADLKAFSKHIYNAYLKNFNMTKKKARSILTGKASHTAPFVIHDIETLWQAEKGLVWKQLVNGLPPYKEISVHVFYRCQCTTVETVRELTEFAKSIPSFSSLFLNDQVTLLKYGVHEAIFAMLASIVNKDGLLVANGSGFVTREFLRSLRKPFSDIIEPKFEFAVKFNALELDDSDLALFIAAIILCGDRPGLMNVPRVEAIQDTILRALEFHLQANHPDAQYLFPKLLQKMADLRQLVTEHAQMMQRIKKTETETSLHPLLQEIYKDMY
human Peroxisome Proliferator-activated Receptor alpha (PPARa), PPARA (gene 5465), sequence (Q07869 whole entry, looked up): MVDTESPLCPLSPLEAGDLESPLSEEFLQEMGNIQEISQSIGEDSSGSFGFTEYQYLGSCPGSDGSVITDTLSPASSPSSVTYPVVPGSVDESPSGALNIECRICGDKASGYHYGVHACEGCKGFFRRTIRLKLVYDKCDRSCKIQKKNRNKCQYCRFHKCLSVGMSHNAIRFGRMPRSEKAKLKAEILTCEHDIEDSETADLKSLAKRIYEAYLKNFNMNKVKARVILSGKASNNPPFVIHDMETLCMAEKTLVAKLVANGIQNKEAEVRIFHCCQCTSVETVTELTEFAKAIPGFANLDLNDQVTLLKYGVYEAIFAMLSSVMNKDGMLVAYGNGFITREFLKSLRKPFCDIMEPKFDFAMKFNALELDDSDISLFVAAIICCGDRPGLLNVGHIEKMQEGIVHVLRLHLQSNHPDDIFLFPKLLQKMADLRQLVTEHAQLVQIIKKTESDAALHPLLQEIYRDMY
human RAR-related Orphan Receptor beta (RORb), RORB (gene 6096), sequence (Q92753 whole entry, looked up, the tested form may be a part): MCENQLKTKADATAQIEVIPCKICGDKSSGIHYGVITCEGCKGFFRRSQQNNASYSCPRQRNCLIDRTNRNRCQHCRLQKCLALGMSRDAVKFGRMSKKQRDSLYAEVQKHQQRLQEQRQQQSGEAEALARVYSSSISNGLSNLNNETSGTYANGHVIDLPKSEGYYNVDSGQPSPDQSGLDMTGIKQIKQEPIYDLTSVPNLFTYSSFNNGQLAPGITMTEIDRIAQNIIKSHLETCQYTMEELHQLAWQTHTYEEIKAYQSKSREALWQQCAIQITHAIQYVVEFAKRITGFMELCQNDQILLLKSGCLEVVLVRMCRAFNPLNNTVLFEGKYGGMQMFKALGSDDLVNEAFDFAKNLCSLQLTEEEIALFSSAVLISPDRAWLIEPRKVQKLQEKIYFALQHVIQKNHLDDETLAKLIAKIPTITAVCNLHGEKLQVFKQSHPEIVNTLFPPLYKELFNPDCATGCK
human RAR-related Orphan Receptor gamma (RORg), RORC (gene 6097), sequence (P51449 whole entry, looked up, the tested form may be a part): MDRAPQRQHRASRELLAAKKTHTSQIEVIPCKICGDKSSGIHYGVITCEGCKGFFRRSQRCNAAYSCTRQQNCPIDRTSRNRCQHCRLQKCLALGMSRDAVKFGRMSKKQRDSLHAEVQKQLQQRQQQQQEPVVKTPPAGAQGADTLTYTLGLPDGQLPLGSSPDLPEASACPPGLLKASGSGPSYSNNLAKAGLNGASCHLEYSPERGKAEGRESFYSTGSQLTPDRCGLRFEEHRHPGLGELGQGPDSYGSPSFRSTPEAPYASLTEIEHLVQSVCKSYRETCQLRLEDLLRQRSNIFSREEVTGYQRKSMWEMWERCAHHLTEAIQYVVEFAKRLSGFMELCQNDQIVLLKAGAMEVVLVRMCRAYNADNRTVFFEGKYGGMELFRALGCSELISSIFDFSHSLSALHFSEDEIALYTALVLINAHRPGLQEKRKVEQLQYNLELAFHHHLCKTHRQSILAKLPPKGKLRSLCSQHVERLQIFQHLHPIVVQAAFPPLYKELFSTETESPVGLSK
Cellular tumor antigen p53 (Homo sapiens), sequence (P04637 whole entry, looked up, the tested form may be a part): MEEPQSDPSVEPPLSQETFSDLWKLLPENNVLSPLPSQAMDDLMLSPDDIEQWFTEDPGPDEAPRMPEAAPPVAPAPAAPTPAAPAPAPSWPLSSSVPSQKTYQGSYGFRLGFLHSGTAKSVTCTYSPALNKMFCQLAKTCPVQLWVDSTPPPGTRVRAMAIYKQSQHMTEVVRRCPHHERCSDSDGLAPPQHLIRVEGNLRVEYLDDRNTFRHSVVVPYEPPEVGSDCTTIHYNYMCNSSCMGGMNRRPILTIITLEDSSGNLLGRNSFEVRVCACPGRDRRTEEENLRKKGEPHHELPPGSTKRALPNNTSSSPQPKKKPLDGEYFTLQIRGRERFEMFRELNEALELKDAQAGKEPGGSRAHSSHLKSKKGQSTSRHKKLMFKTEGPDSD
Nuclear receptor subfamily 1 group I member 2 (Homo sapiens), sequence (O75469 whole entry, looked up, the tested form may be a part): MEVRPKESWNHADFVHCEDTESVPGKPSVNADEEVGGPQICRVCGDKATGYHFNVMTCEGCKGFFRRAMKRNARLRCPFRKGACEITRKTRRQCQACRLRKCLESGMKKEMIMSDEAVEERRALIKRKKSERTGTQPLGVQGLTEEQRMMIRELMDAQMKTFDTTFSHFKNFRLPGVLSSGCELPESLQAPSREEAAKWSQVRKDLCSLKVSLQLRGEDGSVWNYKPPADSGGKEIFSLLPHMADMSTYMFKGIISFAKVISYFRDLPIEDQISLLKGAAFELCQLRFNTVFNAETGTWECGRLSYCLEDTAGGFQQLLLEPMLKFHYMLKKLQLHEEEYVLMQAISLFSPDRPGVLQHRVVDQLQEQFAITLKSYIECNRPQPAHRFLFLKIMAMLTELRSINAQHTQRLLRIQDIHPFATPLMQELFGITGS
Retinoic acid receptor alpha (Homo sapiens), sequence (P10276 whole entry, looked up, the tested form may be a part): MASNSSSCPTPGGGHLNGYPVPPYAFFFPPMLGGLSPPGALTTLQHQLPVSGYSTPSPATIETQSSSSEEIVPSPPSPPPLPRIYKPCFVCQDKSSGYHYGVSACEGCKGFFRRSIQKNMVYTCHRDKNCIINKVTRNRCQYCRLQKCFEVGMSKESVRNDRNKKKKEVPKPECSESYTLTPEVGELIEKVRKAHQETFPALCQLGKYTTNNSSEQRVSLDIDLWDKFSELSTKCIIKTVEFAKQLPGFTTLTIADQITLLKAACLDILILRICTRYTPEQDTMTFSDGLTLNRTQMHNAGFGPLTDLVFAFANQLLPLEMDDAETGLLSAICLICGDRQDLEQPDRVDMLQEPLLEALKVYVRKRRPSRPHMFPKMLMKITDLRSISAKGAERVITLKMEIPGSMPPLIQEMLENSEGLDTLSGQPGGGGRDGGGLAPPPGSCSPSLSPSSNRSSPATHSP

`CCCCCCCC/C=C\CCCCCCCC(=O)OC[C@@H](O)[C@H]1OC[C@H](O)[C@H]1O`: the outcome in experiment [1], in experiment [2], in [3], in experiment [4], in experiment [5] and in experiment [6] was inactive. Moreover, the result in [7], in [8], in [9], in experiment [10], in [11] and in experiment [12] was inactive. Further, the molecule was called inactive in [13], in [14] and in [15].

Regarding `FC(F)C(F)(F)COCC1CO1` (stereo not drawn), the result in [1], in experiment [2], in experiment [3], in experiment [4], in [5] and in experiment [6] was inactive. The outcome in experiment [7], in experiment [8], in experiment [16], in experiment [10], in experiment [12] and in experiment [13] was inactive. In addition, the molecule was classed as inactive in experiment [17], in experiment [14] and in [15].

In general, AC50 refers to the midpoint of the concentration-response curve, whichever way the signal moves. Turning to `FC(F)(F)C(F)(F)C(F)(F)C(F)(F)C(F)(F)C(F)(F)I`, the molecule was called inactive in [1], in [2], in experiment [3], in experiment [5], in [6] and in [18]. In addition, the outcome in experiment [7], in experiment [8], in experiment [9], in [16], in experiment [10] and in [12] was inactive. Further, the outcome in [19], in experiment [17], in [14] and in experiment [15] was inactive. Also, the AC50 in experiment [3] was 107 µM (active); in experiment [13], 88 µM (active) and 106 µM (active).

In the case of `Cc1ccc(S(=O)(=O)NC(=O)NN2CCCCCC2)cc1`, the result in [1], in [2], in [3], in experiment [4], in [6] and in experiment [18] was inactive. Moreover, the result in experiment [7], in [8], in experiment [9], in experiment [10], in experiment [12] and in experiment [13] was inactive. Besides, the molecule was called inactive in experiment [19], in experiment [17] and in [15].
